This is a sample that favours compounds with a hit; in the whole collection about 1.5% have one here.
rTrxR1 inhibitor = blocks rat thioredoxin reductase 1. Potency, µM (doses to about 114 µM), for inactives: at the highest dose activity change, negative = inhibition, hits mostly inhibitors. hit rate 1% among 390,000. recombinant rTrxR1, NADPH fluorescence consumption, selenite substrate; note: potency is the fitted concentration of half-maximal effect; nearly all actives have a fitted effect of over 65% in size
Target sequence (O89049 whole entry, looked up): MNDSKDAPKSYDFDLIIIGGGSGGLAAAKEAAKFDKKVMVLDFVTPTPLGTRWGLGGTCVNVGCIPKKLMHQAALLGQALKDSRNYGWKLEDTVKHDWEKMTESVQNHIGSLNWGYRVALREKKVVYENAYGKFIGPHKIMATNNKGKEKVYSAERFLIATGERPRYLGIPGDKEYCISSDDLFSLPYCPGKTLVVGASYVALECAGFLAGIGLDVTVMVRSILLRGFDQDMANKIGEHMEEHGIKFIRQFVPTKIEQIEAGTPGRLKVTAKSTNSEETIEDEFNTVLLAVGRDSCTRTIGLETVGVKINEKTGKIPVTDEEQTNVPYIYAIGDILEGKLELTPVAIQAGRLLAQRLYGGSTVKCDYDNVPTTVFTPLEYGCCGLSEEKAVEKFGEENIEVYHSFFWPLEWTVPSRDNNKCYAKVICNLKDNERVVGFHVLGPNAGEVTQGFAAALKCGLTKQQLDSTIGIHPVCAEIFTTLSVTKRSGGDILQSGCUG
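Rat TrxR1 (90 nM in the dispensed reagent) was pre-reduced with 400 uM NADPH for 5 min at room temperature, then incubated with compound for 15 min. After 400 uM selenite was added, NADPH fluorescence (Ex 340/Em 450 nm) was followed for 8 min.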
Six1-Eya2 blk = blocks human Six1 binding to Eya2. AlphaScreen GST-Six1/His-Eya2 binding, biochemical; hits give low values. activity change, % (concentration not given with the values). hit rate 0.56% among 360,000. AID 651725; in the data active = activity change below about -65%; inconclusive = mostly about -30% to -63%
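Six1/Eya2 binding was read as AlphaScreen signal after compounds were pinned into GST-Six1 plus His-tagged Eya2 (5X stock 250/500 nM) in pH 8.0 Tris/NaCl/TCEP buffer, beads added, then incubated 1 h, 37 C, dark.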
CtBP-E1A inh = CtBP/E1A binding inhibition | AlphaScreen GST-E1A/His-CtBP binding, 1536-well; hits give low values | activity change, % (no concentration beside the values) | hit rate 0.49% among 340,000 | AID 651724; in the data active = activity change below about -65%; inconclusive = mostly about -30% to -63%
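Homogeneous bead-based format: GST-tagged E1A captured on glutathione donor beads, His-tagged CtBP on nickel acceptor beads; compounds precede bead addition by 2 h at 37 °C.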
TrxR1 substrate = rat thioredoxin reductase 1 substrate activity. O89049. purified TrxR1 substrate turnover, NADPH consumption readout. Potency, µM (titrated, usually from 114 µM), inactives show at the top dose activity change, negative = substrate turnover. hit rate 0.01% among 390,000. AID 588456; note: potency is the fitted concentration of half-maximal effect; nearly all actives have a fitted effect of over 50% in size
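Rat TrxR1, dispensed at 90 nM, was prereduced with 400 uM NADPH (final) for 5 min at ~22 deg C, then incubated with compound 15 min before 400 uM selenite. A first-read NADPH fluorescence drop versus no-compound background flagged substrates.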
Eya2 inh = inhibitors of human Eya2 phosphatase activity; hit rate 0.006% among 330,000; Potency, µM (series often up to 76.9 µM), without a hit: at the top dose activity, negative = inhibition, usual class: inhibitors; recombinant Eya2, OMFP fluorescence dephosphorylation (OMFP is methylfluorescein phosphate); note: potency is the fitted concentration of half-maximal effect
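Eya2 protein (added as 0.2 uM solution) was preincubated with compound for 10 min at ambient temperature in 50 mM HEPES pH 7.5, 50 mM NaCl, 5 uM MgCl2, 0.05% BSA, 1 mM DTT. OMFP (added at 50 uM) then reacted 10 min; fluorescence read at 485/525 nm.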
GALK inhibitor = inhibitors of human galactokinase; P51570; Purified GALK, Kinase-Glo residual ATP luminescence; Potency, µM (titrated, usually from 57.5 µM), without a hit: top-dose activity change, negative = inhibition, hits mostly inhibitors; hit rate 0.007% among 270,000; AID 1868; note: potency is the fitted concentration of half-maximal effect
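ATP-depletion format; final 35 uM ATP, 100 uM D-galactose, 5 nM enzyme; pH 8.0 HEPES/Mg2+ buffer; 60 min RT; luminescence read 10 min after detection reagent.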
* hit, by the source's call; [ ] = dose if it differs, or a comment. Unless noted, calls come from the whole dose curve; as a rule, active = well fitted curve in the direction sought with a large enough effect; inconclusive = small, poorly fitted or top-dose-only effect, or another doubt; inactive = no such curve, though single readings can be large; an effect the other way counts as inactive or inconclusive. % is set by controls: 0 for no effect and ±100 for the full control effect.

`Cc1ccc(C)c(NC(=O)CSc2n[nH]c(-c3ccccn3)n2)c1` gave rTrxR1 inhibitor 8.5%[57.1 µM], Six1-Eya2 blk -77.4*, CtBP-E1A inh -92.1*, TrxR1 substrate 2.6%[57.1 µM], Eya2 inh 4.1% and GALK inhibitor -1.7%.
For CCOc1ccc(NC(=O)N2CCOc3ccccc32)cc1 the results were rTrxR1 inhibitor 16.7% and TrxR1 substrate -2.5%.
For Cc1cc(-c2ccc(C(=O)O)s2)cnc1N the results were rTrxR1 inhibitor 20µM*, Six1-Eya2 blk 5.1, TrxR1 substrate 849.4%, Eya2 inh 5.3% and GALK inhibitor 0.6%.
For CCc1ccccc1NC(=O)CSc1nc2c(c(=O)[nH]1)CN(Cc1ccccc1OC)CC2 the results were rTrxR1 inhibitor 16.3% and TrxR1 substrate 5.1%.
Nc1ncnc2oc(-c3ccco3)c(-c3ccco3)c12 was read as rTrxR1 inhibitor -42.9%[57.1 µM], Six1-Eya2 blk inconclusive, CtBP-E1A inh inconclusive, TrxR1 substrate 48.3%, Eya2 inh 5.3% and GALK inhibitor -2.2%.
`CC(=O)c1cccc(OCc2cc(C(=O)N(C)Cc3ccc(C)o3)no2)c1` gave rTrxR1 inhibitor 3.55µM*, Six1-Eya2 blk -0.8, CtBP-E1A inh -9.6, TrxR1 substrate -3.3%, Eya2 inh 3.5% and GALK inhibitor 2.9%.
`CCN(CC)c1ccc(/C=N/Nc2ccccc2)c(O)c1` gave rTrxR1 inhibitor 8.91µM*, Six1-Eya2 blk -19.7, CtBP-E1A inh -20.6, TrxR1 substrate -6.9%, Eya2 inh 14.6% and GALK inhibitor 2.2%.
COC(=O)c1ccccc1NC(=O)c1nc(-c2ccc(C)cc2)n2c1CCCCC2 was read as rTrxR1 inhibitor 23.3% and TrxR1 substrate 8.1%.
`O=C1CCCC2(O)C1C(c1cccc(Br)c1)NC(=O)N2Cc1ccccc1` (stereo not given) gave rTrxR1 inhibitor 15.8µM*, Six1-Eya2 blk -5.4, CtBP-E1A inh 1.4, TrxR1 substrate 10.8%, Eya2 inh -1.7% and GALK inhibitor 0.5%.
`Cc1ccc(NN2C(=O)C=C(c3ccccc3)C2=O)cc1` gave rTrxR1 inhibitor 6.31µM*, Six1-Eya2 blk 2.9, CtBP-E1A inh -1.2, TrxR1 substrate -4.0%, Eya2 inh -5.8% and GALK inhibitor -2.1%.
CCOc1ccc(-n2c(=O)c3c(C)c(C)sc3n(Cc3cc(=O)n4cc(Cl)ccc4n3)c2=O)cc1 was read as rTrxR1 inhibitor 9.8% and TrxR1 substrate -1.1%.
COc1ccc(-c2nc3sc(CCNC(=O)C(=O)Nc4c(C)cccc4C)c(C)n3n2)cc1 was read as rTrxR1 inhibitor -2.2%[57.1 µM] and TrxR1 substrate 2.4%[57.1 µM].
Screening CCOC(=O)c1sc(N2C(=O)C(O)=C(C(=O)c3ccco3)C2c2ccco2)nc1C (stereo not given) returned rTrxR1 inhibitor 31.6µM*, Six1-Eya2 blk -8.9, CtBP-E1A inh 0.7, TrxR1 substrate -9.3%, Eya2 inh 1.1% and GALK inhibitor -5.9%.
CCOc1cc(-c2nc(-c3ccc(-c4ccc(OC)cc4)nc3OC)no2)cc(OCC)c1OCC was read as rTrxR1 inhibitor 14.2% and TrxR1 substrate 9.9%.
`S=C(NCCCc1cnc[nH]1)NCCCN(Cc1ccc(Cl)cc1)c1ccc(Br)cc1` gave rTrxR1 inhibitor 1.1% and TrxR1 substrate -8.3%.
O=C(Cc1cccc2ccccc12)N/N=C/c1ccc(OC(=O)/C=C/c2ccco2)cc1 was read as rTrxR1 inhibitor inconclusive, Six1-Eya2 blk inconclusive, CtBP-E1A inh inconclusive, TrxR1 substrate -2.5%, Eya2 inh 1.7% and GALK inhibitor -5.3%.
`COc1ccc(N2C(=O)CC(Sc3ccccc3C(=O)O)C2=O)c([N+](=O)[O-])c1` (stereo not given) gave rTrxR1 inhibitor 70.8µM*, Six1-Eya2 blk -8.4, TrxR1 substrate 2.7%, Eya2 inh 8.1% and GALK inhibitor 1.2%.
Cc1ccc2oc(C(=O)N(Cc3sccc3C)C3CCS(=O)(=O)C3)c(C)c2c1 (stereo not given) was read as rTrxR1 inhibitor 19.8% and TrxR1 substrate -4.1%.
